Measured values as given in PubChem BioAssay AID1159580 (chemical genetic matrix, 2015).
Values joined by “and” are separate entries in the source; they are usually repeats but may differ in a detail not shown here. Equal entries are not always repeated. Out of some 5,500 compounds screened, about 2,000 (36%) were called active. Roughly 18% stayed inconclusive and do not appear here. Rule as the data show it: active = normalized growth mostly below about 0.91 (no sharp cut-off); inconclusive = no clear call, values can overlap the other calls; inactive = mostly above about 0.92. The list shows a part of the results.

Test: chemical genetic growth profiling, strain panel (AID 1159580);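 also: tested at 20 µM; growth read once vehicle control cultures reached saturation at 30 °C; 1 = growth at the plate median or of vehicle wells; lower values mean less growth of the strain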
Settings: growth OD

Measured: normalized growth

COc1ccc(Cl)cc1C(=O)NCCc1ccc(S(=O)(=O)NC(=O)NC2CCCCC2)cc1
inactive: S. cerevisiae deletion strains, locus YJR075W, strain HOC1, active compounds read low 0.98 and 0.984 | S. cerevisiae deletion strains, locus YKL009W, strain mrt4, active compounds read low 1.02 | S. cerevisiae deletion strains, locus YKL068W, active compounds read low 1.04 | S. cerevisiae deletion strains, locus YKL085W, strain MDH1 (second series), active compounds read low 0.977 | S. cerevisiae deletion strains, locus YKL085W, strain MDH1, active compounds read low 0.977 | S. cerevisiae deletion strains, locus YKL160W, strain elf1, active compounds read low 1.01 | S. cerevisiae deletion strains, locus YKL190W, strain CNB1, active compounds read low 0.945 | S. cerevisiae deletion strains, locus YKR001C, strain vps1, active compounds read low 0.997 | S. cerevisiae deletion strains, locus YKR026C, strain gcn3, active compounds read low 0.989 | S. cerevisiae deletion strains, locus YKR091W, strain srl3, active compounds read low 0.993 | S. cerevisiae deletion strains, locus YLL001W, strain dnm1, active compounds read low 1.01 | S. cerevisiae deletion strains, locus YLL026W, active compounds read low 0.995 | S. cerevisiae deletion strains, locus YLL041C, strain sdh2, active compounds read low 1 | S. cerevisiae deletion strains, locus YLR027C, strain aat2, active compounds read low 1.01 | S. cerevisiae deletion strains, locus YLR039C, strain RIC1, active compounds read low 0.963 | S. cerevisiae deletion strains, locus YLR058C, strain SHM2, active compounds read low 0.972 | S. cerevisiae deletion strains, locus YLR102C, strain apc9, active compounds read low 0.989 | S. cerevisiae deletion strains, locus YLR113W, strain HOG1, active compounds read low 1.01 | S. cerevisiae deletion strains, locus YLR221C, strain rsa3, active compounds read low 1 | S. cerevisiae deletion strains, locus YLR258W, strain gsy2, active compounds read low 0.982 | S. cerevisiae deletion strains, locus YLR262C, strain YPT6 (second series), active compounds read low 0.999 | S. cerevisiae deletion strains, locus YLR262C, strain YPT6, active compounds read low 0.915 | S. cerevisiae deletion strains, locus YLR268W, strain sec22, active compounds read low 0.966 | S. cerevisiae deletion strains, locus YLR320W, strain mms22, active compounds read low 1 | S. cerevisiae deletion strains, locus YLR330W, strain CHS5, active compounds read low 0.994 | S. cerevisiae deletion strains, locus YLR342W, strain FKS1 (second series), active compounds read low 1.1 | S. cerevisiae deletion strains, locus YLR342W, strain FKS1, active compounds read low 1.01 | S. cerevisiae deletion strains, locus YLR357W, strain rsc2, active compounds read low 0.998 | S. cerevisiae deletion strains, locus YLR370C, strain arc18, active compounds read low 0.998 | S. cerevisiae deletion strains, locus YLR371W, strain rom2, active compounds read low 1.01 | S. cerevisiae deletion strains, locus YLR384C, strain iki3, active compounds read low 1 | S. cerevisiae deletion strains, locus YLR418C, strain cdc73, active compounds read low 0.944 | S. cerevisiae deletion strains, locus YML016C, strain PPZ1, active compounds read low 0.987 | S. cerevisiae deletion strains, locus YML032C, strain rad52, active compounds read low 1.02 | S. cerevisiae deletion strains, locus YML120C, strain ndi1, active compounds read low 1.02 | S. cerevisiae deletion strains, locus YML124C, strain tub3, active compounds read low 1 | S. cerevisiae deletion strains, locus YMR058W, strain fet3, active compounds read low 0.999 | S. cerevisiae deletion strains, locus YMR078C, strain ctf18, active compounds read low 0.998 | S. cerevisiae deletion strains, locus YMR125W, strain sto1, active compounds read low 0.992 | S. cerevisiae deletion strains, locus YMR129W, active compounds read low 1.01 | S. cerevisiae deletion strains, locus YMR205C, strain PFK2, active compounds read low 1 | S. cerevisiae deletion strains, locus YMR223W, strain ubp8, active compounds read low 1.05 | S. cerevisiae deletion strains, locus YMR231W, strain pep5, active compounds read low 1.01 | S. cerevisiae deletion strains, locus YMR263W, strain SAP30, active compounds read low 0.961 and 1 | S. cerevisiae deletion strains, locus YMR307W, strain GAS1, active compounds read low 1.06 and 0.976 | S. cerevisiae deletion strains, locus YNL067W, strain RPL9B, active compounds read low 0.951 | S. cerevisiae deletion strains, locus YNL071W, strain lat1, active compounds read low 1.01 | S. cerevisiae deletion strains, locus YNL128W, strain TEP1, active compounds read low 0.911 | S. cerevisiae deletion strains, locus YNL153C, strain GIM3, active compounds read low 0.943 and 1.04 | S. cerevisiae deletion strains, locus YNL175C, strain NOP13, active compounds read low 1 | S. cerevisiae deletion strains, locus YNL183C, strain NPR1, active compounds read low 0.947 | S. cerevisiae deletion strains, locus YNL197C, strain WHI3, active compounds read low 1.01 | S. cerevisiae deletion strains, locus YNL209W, strain ssb2, active compounds read low 1.01 | S. cerevisiae deletion strains, locus YNL224C, strain SQS1, active compounds read low 1.01 | S. cerevisiae deletion strains, locus YNL233W, strain BNI4, active compounds read low 0.978 | S. cerevisiae deletion strains, locus YNL248C, strain rpa49, active compounds read low 1.01 | S. cerevisiae deletion strains, locus YNL250W, strain rad50, active compounds read low 0.969 | S. cerevisiae deletion strains, locus YNL271C, strain bni1, active compounds read low 0.999 | S. cerevisiae deletion strains, locus YNL298W, strain CLA4, active compounds read low 0.987 | S. cerevisiae deletion strains, locus YNL307C, strain MCK1, active compounds read low 1.03 | S. cerevisiae deletion strains, locus YNL322C, strain KRE1 (second series), active compounds read low 0.999 | S. cerevisiae deletion strains, locus YNL322C, strain KRE1, active compounds read low 0.975 | S. cerevisiae deletion strains, locus YNR049C, strain mso1, active compounds read low 1 | S. cerevisiae deletion strains, locus YNR052C, strain pop2, active compounds read low 1 | S. cerevisiae deletion strains, locus YOL006C, strain TOP1, active compounds read low 0.875 | S. cerevisiae deletion strains, locus YOL012C, strain htz1 1.15 | S. cerevisiae deletion strains, locus YOL147C, strain pex11, active compounds read low 1 | S. cerevisiae deletion strains, locus YOR001W, strain rrp6, active compounds read low 1.01 | S. cerevisiae deletion strains, locus YOR061W, strain CKA2, active compounds read low 0.96 | S. cerevisiae deletion strains, locus YOR069W, strain VPS5, active compounds read low 1 | S. cerevisiae deletion strains, locus YOR070C, strain gyp1, active compounds read low 0.995 | S. cerevisiae deletion strains, locus YOR080W, strain dia2, active compounds read low 0.987 | S. cerevisiae deletion strains, locus YOR083W, strain WHI5 (second series), active compounds read low 1.07 | S. cerevisiae deletion strains, locus YOR083W, strain WHI5, active compounds read low 1.01 | S. cerevisiae deletion strains, locus YOR106W, strain vam3, active compounds read low 1.01 | S. cerevisiae deletion strains, locus YOR136W, strain idh2, active compounds read low 0.996 | S. cerevisiae deletion strains, locus YOR144C, strain elg1, active compounds read low 0.999 | S. cerevisiae deletion strains, locus YOR184W, strain ser1, active compounds read low 1.06 | S. cerevisiae deletion strains, locus YOR231W, strain MKK1, active compounds read low 0.994 | S. cerevisiae deletion strains, locus YOR265W, strain rbl2, active compounds read low 1 | S. cerevisiae deletion strains, locus YOR270C, strain vph1, active compounds read low 0.998 | S. cerevisiae deletion strains, locus YOR290C, strain snf2, active compounds read low 0.938 | S. cerevisiae deletion strains, locus YOR316C, strain cot1, active compounds read low 0.994 | S. cerevisiae deletion strains, locus YPL051W, strain arl3, active compounds read low 1.01 | S. cerevisiae deletion strains, locus YPL055C, strain LGE1, active compounds read low 0.877 | S. cerevisiae deletion strains, locus YPL078C, strain atp4, active compounds read low 1.01 | S. cerevisiae deletion strains, locus YPL106C, strain sse1, active compounds read low 1.02 | S. cerevisiae deletion strains, locus YPL240C, strain hsp82, active compounds read low 1 | S. cerevisiae deletion strains, locus YPL241C, strain CIN2, active compounds read low 0.972 and 1.01 | S. cerevisiae deletion strains, locus YPL256C, strain CLN2, active compounds read low 1.01 | S. cerevisiae deletion strains, locus YPR119W, strain clb2, active compounds read low 0.986 | S. cerevisiae deletion strains, locus YPR141C, strain kar3, active compounds read low 0.976 | S. cerevisiae deletion strains, locus YPR163C, strain tif3, active compounds read low 1 | S. cerevisiae deletion strains, locus YPR167C, strain met16, active compounds read low 0.993 | S. cerevisiae deletion strains, strain wtn01, active compounds read low 0.98 | S. cerevisiae strains, strain wild type, active compounds read low 0.97
